# Reference: PubChem BioAssay (NCI)
# This is part of a sample that, as a whole, favours compounds with a hit. Of some 83,000 tested, about 20% had one in any assay.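 In brief: 96-well plates, 48 h treatment, single concentration, percent growth endpoint.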 Activity calls are given as the source filed them. Rule for the calls: active = growth percent below 10; inactive = the rest.
# Tested on: EKVX NSCLC
# Assay: NCI-60 one-dose screen, 48 h (100 = growth as untreated, 0 = no growth, -100 = all killed)
# Details: 10 µM unless noted
row,SMILES,growth
1,COc1cccc(N2CCN(c3ncnc4c3[nH]c3ccc(F)cc34)C[C@@H]2C)c1,-0.593% (active)
2,Cc1ccc(/C=C/c2nn3c(-c4ccco4)nnc3s2)cc1C,82.8% (inactive)
3,CCN1C(=S)N(CC)C2C1NN=C1SC(c3ccccc3)=CC(=O)N12 (stereo not given),106% (inactive)
4,CC(C)NC(=O)c1cc(-c2ccc(NC(=O)Nc3ccc(N4CCOCC4)c(C(F)(F)F)c3)cc2)nc2cccnc12,72.7% (inactive)
5,Cn1cc(-c2cc(N)n3nc(-c4cn(C)c5ccc(Cl)cc45)cc3n2)c2cc(Cl)ccc21,94.9% (inactive)
6,NS(=O)(=O)c1cccc(Nc2nc(SCC(=O)c3ccc(Cl)cc3)nc3ccccc23)c1,77.4% (inactive)
7,Cc1sc2c(c1C)c(=O)nc1c(-c3nc(-c4ccc(F)cc4)no3)n[nH]n12,95.2% (inactive)
8,CN1C(=O)N(c2ccccc2)C2N=C(N/N=C/c3ccccc3)SC21 (stereo not given),53.4% (inactive)
9,O=C1C2=C(C(=O)c3c(O)cccc31)C(c1ccco1)c1sc(=O)[nH]c1S2 (stereo not given),83.4% (inactive)
10,N[C@@H](Cc1cn(-c2c3ccccc3nc3ccccc23)nn1)C(=O)O,101% (inactive)
11,Cc1sc2nc(NCc3ccccc3Cl)[nH]c(=O)c2c1C,98.1% (inactive)
12,COc1ccccc1/C=C/C=N/NC1=NC2C(S1)N(C)C(=O)N2C (stereo not given),40.1% (inactive)
13,CC(=O)Nc1cc(F)cc(-c2ccc3[nH]cc(-c4ccccc4)c3n2)c1,43.7% (inactive)
14,O=C(CSc1nc2sc3c(c2c(=O)n1-c1ccc(Cl)cc1)CCCC3)N/N=C/c1ccc(F)cc1,90.3% (inactive)
15,Cc1ccccc1NC(=O)/C=C/c1ccc(OCCOc2ccc3c(C)cc(=O)oc3c2)cc1,107% (inactive)
16,CCN(CC)c1ccc(C=O)c(OCc2cn(CC(=O)Nc3ccc(Cl)cc3)nn2)c1,82.8% (inactive)
17,CC(C)(C)OC(=O)N1C(=O)c2c(c3c4ccccc4[nH]c3c3ccc4ccccc4c23)C1=O,67.7% (inactive)
18,O=C(CSc1nc2sc3c(c2c(=O)n1-c1ccc(Cl)cc1)CCCC3)NNC(=O)Nc1cccc(C(F)(F)F)c1,31.5% (inactive)
19,CC(=O)Oc1ccccc1C(=O)Nc1cc(C(C)C)ccc1C,10.5% (inactive)
20,N#Cc1c(-c2ccc(Cl)cc2)nc(SCc2ccc(F)cc2)nc1N1CCNCC1,73.7% (inactive)
21,COc1ccc(NC(=O)c2sc3nc(-c4cnccn4)cc(-c4cccs4)c3c2N)cc1,87.6% (inactive)
22,CNC(=O)c1cc(-c2ccc(NC(=O)Nc3ccc(N4CCN(C)CC4)c(C(F)(F)F)c3)cc2)nc2cccnc12,-74% (active)
23,O=C(CSc1nccc(=O)[nH]1)Nc1ccc(-c2nc3ccccc3[nH]2)cc1,111% (inactive)
24,O=C1c2c(c3c4cccnc4[nH]c3c3ccc4ccccc4c23)C(=O)N1CCO,108% (inactive)
25,CN1CCN(Cc2ccc(NC(=O)c3cncc(C#Cc4cnc5ccc(N6CCSCC6)nn45)c3)cc2C(F)(F)F)CC1,-47.1% (active)
